# In PubChem BioAssay AID1777 (Sanford-Burnham Center for Chemical Genomics, 2009):
# The campaign covered roughly 280,000 compounds. About 50 (0.02%) were called active. Cut-off read from the data, not from the text of the source: active = activation above about 50% (passing the limit was not always enough); inactive = the rest. This excerpt belongs to a sample that is enriched for actives. Potency and affinity values are given separately.
# Target: Kappa-type opioid receptor (Homo sapiens) (UniProt P41145)
# Assay: KOR agonists, beta-arrestin recruitment, primary screen, cell-based, luminescence, uHTS (AID 1777)
# Conditions: at 10 µM, hits give high values
# Kappa-type opioid receptor (Homo sapiens), sequence (P41145 whole entry, looked up): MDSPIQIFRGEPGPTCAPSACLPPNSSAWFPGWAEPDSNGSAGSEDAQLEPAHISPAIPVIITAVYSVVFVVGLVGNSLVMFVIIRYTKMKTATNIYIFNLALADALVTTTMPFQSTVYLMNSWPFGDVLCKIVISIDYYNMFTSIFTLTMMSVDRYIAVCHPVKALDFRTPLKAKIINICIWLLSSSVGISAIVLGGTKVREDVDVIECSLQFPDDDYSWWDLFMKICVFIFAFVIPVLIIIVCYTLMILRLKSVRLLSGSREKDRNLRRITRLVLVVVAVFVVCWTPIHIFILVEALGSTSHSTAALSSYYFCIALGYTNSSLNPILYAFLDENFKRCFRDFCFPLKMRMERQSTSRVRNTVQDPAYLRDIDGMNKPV
row,Compound,activation
1,CCN1C(=O)N(CC)C(=O)C2(Cc3ccccc3N3CCN(c4ccccc4)CC32)C1=O (stereo not given),2.7% (inactive)
2,COC(=O)N1CCN(C(=O)Cc2ccc(Cl)c(Cl)c2)C(CN2CCCC2)C1 (stereo not given),91.3% (active)
3,COc1ccc2nc(/N=C/c3c(O)n(-c4cccc(Cl)c4)c(=O)[nH]c3=O)sc2c1,2.9% (inactive)
4,COc1ccc(C(CNC(=O)Cc2ccc(Cl)c(Cl)c2)N(C)C)cc1 (stereo not given),-2.4% (inactive)
5,COc1ccc(C(CNC(=O)Cc2ccc(Cl)c(Cl)c2)N2CCCCC2)cc1 (stereo not given),-2.4% (inactive)
